# About 7,900 targets were measured; listed, in parts, are those with a hit and a random draw of the rest. About 0.6% of all pairs of compound and target were hits.
# Tests used:
# Test in all cases: log2 fold change, soluble protein after heating vs DMSO (PISA); higher = thermal stabilisation; K562 cells, 10 uM, 30 min; active = over 0.2 and 3.5 SD of the protein, either way, in both replicates (recomputed)
# [1] = compound: COC1=CC=C(C=C1)CN2C=CC3=C2C=C(C=C3)C(=O)NO
# Method in brief: (§1)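 K562 cells at 2×10^6 cells/mL were exposed to 10 μM compound for 30 min, then aliquots were heated for 3 min across 48°C-58°C, pooled, and extracted in PBS containing 0.5% NP-40 at 4°C. The supernatant after 21,000xg for 90 min was taken as soluble protein and measured by TMTpro 16plex LC-MS/MS with channel sums equalised. Thermal stability is reported relative to control samples, with values from duplicates. Fold changes are given on a log2 scale.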
# filanesib = compound: CON(C)C(=O)N1N=C(c2cc(F)ccc2F)S[C@@]1(CCCN)c1ccccc1 [filanesib]
# Method in brief: as §1
# zotarolimus = compound: CO[C@H]1C[C@@H]2CC[C@@H](C)[C@@](O)(O2)C(=O)C(=O)N2CCCC[C@H]2C(=O)O[C@H]([C@H](C)C[C@@H]2CC[C@H](n3cnnn3)[C@H](OC)C2)CC(=O)[C@H](C)/C=C(\C)[C@@H](O)[C@@H](OC)C(=O)[C@H](C)C[C@H](C)/C=C/C=C/C=C/1C [zotarolimus]
# Method in brief: as §1
# idasanutlin = compound: COc1cc(C(=O)O)ccc1NC(=O)[C@@H]1N[C@@H](CC(C)(C)C)[C@](C#N)(c2ccc(Cl)cc2F)[C@H]1c1cccc(Cl)c1F [idasanutlin]
# Method in brief: as §1
# alisertib = compound: COc1cc(Nc2ncc3c(n2)-c2ccc(Cl)cc2C(c2c(F)cccc2OC)=NC3)ccc1C(=O)O [alisertib]
# Method in brief: as §1
# [2] = compound: COc1cc2nc(-c3cc(F)ccc3O)nc(N[C@@H]3CNC[C@H]3C(C)(C)O)c2cc1OC
# Method in brief: as §1
# gefitinib = compound: COc1cc2ncnc(Nc3ccc(F)c(Cl)c3)c2cc1OCCCN1CCOCC1 [gefitinib]
# Method in brief: as §1
# [3] = compound: COc1cccc2cc(-c3nc([C@H]4CC[C@H](C(=O)O)CC4)n4ncnc(N)c34)[nH]c12
# Method in brief: as §1
# lapatinib = compound: CS(=O)(=O)CCNCc1ccc(-c2ccc3ncnc(Nc4ccc(OCc5cccc(F)c5)c(Cl)c4)c3c2)o1 [lapatinib]
# Method in brief: as §1
# pictilisib = compound: CS(=O)(=O)N1CCN(Cc2cc3nc(-c4cccc5[nH]ncc45)nc(N4CCOCC4)c3s2)CC1 [pictilisib]
# Method in brief: as §1
# UniProt P14854, sequence (P14854 whole entry, looked up): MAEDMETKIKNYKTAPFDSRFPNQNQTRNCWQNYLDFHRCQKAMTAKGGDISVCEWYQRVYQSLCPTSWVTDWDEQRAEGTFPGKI
# UniProt P45973, sequence (P45973 whole entry, looked up): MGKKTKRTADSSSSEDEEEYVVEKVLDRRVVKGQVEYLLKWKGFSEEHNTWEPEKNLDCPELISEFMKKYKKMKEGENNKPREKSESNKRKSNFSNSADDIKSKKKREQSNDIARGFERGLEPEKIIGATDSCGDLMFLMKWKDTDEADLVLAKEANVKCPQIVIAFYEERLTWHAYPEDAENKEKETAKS
# UniProt Q96SZ6, sequence (Q96SZ6 whole entry, looked up): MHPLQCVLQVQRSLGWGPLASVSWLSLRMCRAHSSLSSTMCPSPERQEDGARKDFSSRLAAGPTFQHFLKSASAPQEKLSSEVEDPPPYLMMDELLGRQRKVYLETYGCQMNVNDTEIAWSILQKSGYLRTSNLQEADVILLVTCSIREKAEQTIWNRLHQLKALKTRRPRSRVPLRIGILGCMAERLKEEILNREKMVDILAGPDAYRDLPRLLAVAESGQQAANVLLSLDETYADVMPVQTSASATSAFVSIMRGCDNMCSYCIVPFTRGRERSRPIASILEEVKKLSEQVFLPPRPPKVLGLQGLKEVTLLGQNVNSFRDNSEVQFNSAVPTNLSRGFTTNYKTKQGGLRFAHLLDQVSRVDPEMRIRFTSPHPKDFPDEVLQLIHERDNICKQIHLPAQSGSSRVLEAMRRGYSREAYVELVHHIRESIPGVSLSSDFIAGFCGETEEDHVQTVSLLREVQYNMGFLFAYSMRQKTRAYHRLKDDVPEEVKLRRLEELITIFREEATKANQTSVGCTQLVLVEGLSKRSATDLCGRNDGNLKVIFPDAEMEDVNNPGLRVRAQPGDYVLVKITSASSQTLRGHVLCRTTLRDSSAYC
# UniProt Q00535, sequence (Q00535 whole entry, looked up): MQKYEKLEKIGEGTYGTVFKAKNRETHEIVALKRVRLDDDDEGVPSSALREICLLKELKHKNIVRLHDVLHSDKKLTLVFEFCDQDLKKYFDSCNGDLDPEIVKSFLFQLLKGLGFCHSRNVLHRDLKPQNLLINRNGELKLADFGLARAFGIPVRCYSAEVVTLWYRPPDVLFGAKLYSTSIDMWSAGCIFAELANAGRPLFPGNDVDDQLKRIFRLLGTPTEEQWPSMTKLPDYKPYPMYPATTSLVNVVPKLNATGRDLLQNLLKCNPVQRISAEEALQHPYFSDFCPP
# UniProt Q9ULV3, sequence (Q9ULV3 whole entry, looked up): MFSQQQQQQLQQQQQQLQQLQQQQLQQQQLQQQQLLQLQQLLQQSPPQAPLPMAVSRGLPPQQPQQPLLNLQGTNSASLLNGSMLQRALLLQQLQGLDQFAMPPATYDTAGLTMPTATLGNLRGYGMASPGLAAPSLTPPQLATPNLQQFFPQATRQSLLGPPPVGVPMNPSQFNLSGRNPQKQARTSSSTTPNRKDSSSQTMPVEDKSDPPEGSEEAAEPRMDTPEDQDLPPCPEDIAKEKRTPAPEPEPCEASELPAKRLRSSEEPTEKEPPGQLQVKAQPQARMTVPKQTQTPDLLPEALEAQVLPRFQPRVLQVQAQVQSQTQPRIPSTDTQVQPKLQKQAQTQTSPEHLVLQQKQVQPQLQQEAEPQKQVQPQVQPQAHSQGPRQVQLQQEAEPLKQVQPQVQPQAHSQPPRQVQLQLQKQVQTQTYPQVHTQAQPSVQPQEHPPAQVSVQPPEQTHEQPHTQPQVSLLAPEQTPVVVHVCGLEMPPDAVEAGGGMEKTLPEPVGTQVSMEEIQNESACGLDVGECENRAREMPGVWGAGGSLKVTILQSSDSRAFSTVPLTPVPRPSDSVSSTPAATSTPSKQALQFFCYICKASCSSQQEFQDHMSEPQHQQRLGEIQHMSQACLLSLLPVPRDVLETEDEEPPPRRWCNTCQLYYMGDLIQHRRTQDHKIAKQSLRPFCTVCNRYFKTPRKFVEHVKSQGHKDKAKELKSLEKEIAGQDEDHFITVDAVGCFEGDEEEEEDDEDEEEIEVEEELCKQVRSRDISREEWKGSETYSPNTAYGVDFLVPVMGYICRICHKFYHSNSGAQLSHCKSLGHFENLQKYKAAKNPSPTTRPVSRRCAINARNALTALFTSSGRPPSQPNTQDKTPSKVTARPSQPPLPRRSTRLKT
# UniProt Q96GQ5, sequence (Q96GQ5 whole entry, looked up): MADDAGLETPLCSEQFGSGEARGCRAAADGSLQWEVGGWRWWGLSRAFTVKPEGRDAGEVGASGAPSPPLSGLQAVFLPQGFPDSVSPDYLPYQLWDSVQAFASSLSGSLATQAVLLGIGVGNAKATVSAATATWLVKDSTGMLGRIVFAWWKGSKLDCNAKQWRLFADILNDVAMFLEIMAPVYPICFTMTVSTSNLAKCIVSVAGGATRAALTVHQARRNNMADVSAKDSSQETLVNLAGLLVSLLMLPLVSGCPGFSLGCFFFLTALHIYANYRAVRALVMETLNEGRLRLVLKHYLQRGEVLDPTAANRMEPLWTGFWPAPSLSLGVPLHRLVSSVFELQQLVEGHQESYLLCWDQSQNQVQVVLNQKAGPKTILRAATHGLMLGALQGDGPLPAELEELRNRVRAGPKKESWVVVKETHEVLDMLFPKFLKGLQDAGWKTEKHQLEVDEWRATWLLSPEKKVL
# UniProt Q9NZN8, sequence (Q9NZN8 whole entry, looked up): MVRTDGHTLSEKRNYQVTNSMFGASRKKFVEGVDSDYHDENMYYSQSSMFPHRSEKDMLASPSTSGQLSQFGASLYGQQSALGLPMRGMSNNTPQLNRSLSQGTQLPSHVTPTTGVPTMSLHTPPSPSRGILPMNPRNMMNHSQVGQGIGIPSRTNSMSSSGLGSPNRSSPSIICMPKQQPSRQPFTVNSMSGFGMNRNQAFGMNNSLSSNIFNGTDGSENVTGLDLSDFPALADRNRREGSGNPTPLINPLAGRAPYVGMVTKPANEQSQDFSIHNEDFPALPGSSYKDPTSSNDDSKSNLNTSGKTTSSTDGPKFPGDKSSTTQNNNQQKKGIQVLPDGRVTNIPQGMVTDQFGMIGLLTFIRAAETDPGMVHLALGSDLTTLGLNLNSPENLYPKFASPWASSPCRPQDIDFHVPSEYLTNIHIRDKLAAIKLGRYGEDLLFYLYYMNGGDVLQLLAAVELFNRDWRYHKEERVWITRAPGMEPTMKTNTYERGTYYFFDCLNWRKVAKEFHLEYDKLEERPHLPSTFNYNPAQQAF
# UniProt P35219, sequence (P35219 whole entry, looked up): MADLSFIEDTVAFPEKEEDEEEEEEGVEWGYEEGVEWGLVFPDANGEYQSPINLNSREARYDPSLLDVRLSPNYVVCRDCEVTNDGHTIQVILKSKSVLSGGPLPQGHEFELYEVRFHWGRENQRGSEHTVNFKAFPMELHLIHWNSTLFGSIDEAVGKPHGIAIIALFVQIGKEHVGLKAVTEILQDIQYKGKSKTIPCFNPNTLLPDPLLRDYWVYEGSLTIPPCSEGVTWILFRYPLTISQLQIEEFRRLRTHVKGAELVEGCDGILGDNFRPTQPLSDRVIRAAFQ
# UniProt Q13137, sequence (Q13137 whole entry, looked up): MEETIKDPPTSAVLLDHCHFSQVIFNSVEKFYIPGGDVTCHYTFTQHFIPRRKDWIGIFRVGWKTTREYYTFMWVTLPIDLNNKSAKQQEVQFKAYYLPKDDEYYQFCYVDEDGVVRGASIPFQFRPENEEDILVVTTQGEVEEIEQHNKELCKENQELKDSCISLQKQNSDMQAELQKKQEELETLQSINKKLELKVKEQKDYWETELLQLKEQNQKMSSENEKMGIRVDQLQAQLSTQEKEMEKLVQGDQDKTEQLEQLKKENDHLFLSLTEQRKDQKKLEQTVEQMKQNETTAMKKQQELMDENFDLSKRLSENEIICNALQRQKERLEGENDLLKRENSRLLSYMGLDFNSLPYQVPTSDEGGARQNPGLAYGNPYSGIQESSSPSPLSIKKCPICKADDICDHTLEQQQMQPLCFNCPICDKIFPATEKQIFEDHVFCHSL
# UniProt P05937, sequence (P05937 whole entry, looked up): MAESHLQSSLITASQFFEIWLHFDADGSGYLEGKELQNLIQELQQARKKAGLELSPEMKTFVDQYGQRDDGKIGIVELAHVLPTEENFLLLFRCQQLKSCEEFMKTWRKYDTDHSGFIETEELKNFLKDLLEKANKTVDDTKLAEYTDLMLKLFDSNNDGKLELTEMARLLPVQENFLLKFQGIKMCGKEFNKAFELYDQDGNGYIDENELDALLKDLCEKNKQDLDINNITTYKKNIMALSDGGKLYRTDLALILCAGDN
# UniProt P14635, sequence (P14635 whole entry, looked up): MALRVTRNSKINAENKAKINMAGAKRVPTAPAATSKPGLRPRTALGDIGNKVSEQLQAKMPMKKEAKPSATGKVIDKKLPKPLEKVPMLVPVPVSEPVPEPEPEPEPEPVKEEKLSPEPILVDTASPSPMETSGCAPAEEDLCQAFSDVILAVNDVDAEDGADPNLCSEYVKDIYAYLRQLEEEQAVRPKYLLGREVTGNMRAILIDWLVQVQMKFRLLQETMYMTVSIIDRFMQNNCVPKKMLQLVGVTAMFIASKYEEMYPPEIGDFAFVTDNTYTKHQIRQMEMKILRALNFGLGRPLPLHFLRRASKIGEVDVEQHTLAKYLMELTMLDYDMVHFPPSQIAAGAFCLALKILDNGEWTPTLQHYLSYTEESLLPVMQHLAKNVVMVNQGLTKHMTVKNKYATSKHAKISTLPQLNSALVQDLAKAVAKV
# UniProt P19784, sequence (P19784 whole entry, looked up): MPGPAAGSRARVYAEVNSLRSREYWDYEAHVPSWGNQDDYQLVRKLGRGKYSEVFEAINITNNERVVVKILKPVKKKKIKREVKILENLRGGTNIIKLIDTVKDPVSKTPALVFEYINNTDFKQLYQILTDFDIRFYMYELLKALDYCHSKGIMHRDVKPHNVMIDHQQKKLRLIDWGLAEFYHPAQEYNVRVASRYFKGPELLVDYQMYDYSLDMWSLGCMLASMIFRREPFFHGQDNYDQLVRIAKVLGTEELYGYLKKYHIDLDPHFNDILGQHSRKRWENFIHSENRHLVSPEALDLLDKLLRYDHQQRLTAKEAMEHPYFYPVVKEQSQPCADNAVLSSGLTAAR
Target,log2 fold change [1],log2 fold change (filanesib),log2 fold change (zotarolimus),log2 fold change (idasanutlin),log2 fold change (alisertib),log2 fold change [2],log2 fold change (gefitinib),log2 fold change [3],log2 fold change (lapatinib),log2 fold change (pictilisib)
CDK5 (UniProt Q00535),0.004 (inactive),0.024 (inactive),-0.003 (inactive),-0.099 (inactive),-0.046 (inactive),0.054 (inactive),0.002 (inactive),0 (inactive),-0.033 (inactive),-0.011 (inactive)
COPS3 (UniProt Q9UNS2),0.12 (inactive),-0.035 (inactive),-0.004 (inactive),-0.09 (inactive),-0.012 (inactive),0.008 (inactive),-0.031 (inactive),0.052 (inactive),-0.015 (inactive),-0.063 (inactive)
CDC26 (UniProt Q8NHZ8),-0.031 (inactive),0.085 (inactive),-0.011 (inactive),-0.053 (inactive),-0.023 (inactive),0 (inactive),0.003 (inactive),-0.017 (inactive),-0.023 (inactive),-0.125 (inactive)
CMTR1 (UniProt Q8N1G2),-0.337 (active),0.001 (inactive),-0.013 (inactive),-0.052 (inactive),-0.026 (inactive),0.065 (inactive),0.025 (inactive),0.017 (inactive),-0.012 (inactive),0.009 (inactive)
C16orf58 (UniProt Q96GQ5),-0.059 (inactive),-0.148 (inactive),-0.043 (inactive),-0.053 (inactive),-0.009 (inactive),-0.009 (inactive),0.044 (inactive),0.037 (inactive),0.004 (inactive),0.015 (inactive)
CHD3 isoform 3 (UniProt Q12873),-0.137 (inactive),0.082 (inactive),0.174 (inactive),0.097 (inactive),-0.001 (inactive),-0.207 (inactive),0 (inactive),-0.051 (inactive),-0.016 (inactive),-0.024 (inactive)
CDK1 (UniProt P06493),0.04 (inactive),0.024 (inactive),0.007 (inactive),0.02 (inactive),-0.083 (inactive),-0.036 (inactive),0.009 (inactive),0.017 (inactive),0.008 (inactive),-0.002 (inactive)
CSNK2A2 (UniProt P19784),-0.042 (inactive),-0.019 (inactive),-0.003 (inactive),-0.094 (inactive),0.001 (inactive),-0.177 (inactive),-0.031 (inactive),0.033 (inactive),0.02 (inactive),0.128 (inactive)
CPSF3 (UniProt Q9UKF6),-0.063 (inactive),0.033 (inactive),0.011 (inactive),-0.007 (inactive),-0.067 (inactive),-0.021 (inactive),0 (inactive),-0.012 (inactive),0.009 (inactive),-0.025 (inactive)
CALB1 (UniProt P05937),0.029 (inactive),-0.192 (inactive),0.006 (inactive),-0.024 (inactive),-0.022 (inactive),-0.071 (inactive),-0.024 (inactive),0.015 (inactive),0.013 (inactive),0.027 (inactive)
CBX5 (UniProt P45973),0.119 (inactive),-0.046 (inactive),0.029 (inactive),-0.014 (inactive),-0.062 (inactive),0.003 (inactive),0.024 (inactive),0.022 (inactive),0.019 (inactive),0.106 (inactive)
CSNK1D (UniProt P48730),0.045 (inactive),0.153 (inactive),-0.019 (inactive),0.027 (inactive),-0.016 (inactive),-0.049 (inactive),-0.006 (inactive),-0.009 (inactive),0.041 (inactive),-0.053 (inactive)
COASY isoform 2 (UniProt Q13057),0.034 (inactive),-0.061 (inactive),0.024 (inactive),-0.071 (inactive),-0.038 (inactive),0.01 (inactive),-0.038 (inactive),0.045 (inactive),0.043 (inactive),0.028 (inactive)
CHP1 (UniProt Q99653),0.039 (inactive),-0.044 (inactive),0.058 (inactive),-0.084 (inactive),-0.144 (inactive),0.129 (inactive),0.026 (inactive),-0.02 (inactive),-0.054 (inactive),0.053 (inactive)
CD53 (UniProt P19397),-0.1 (inactive),0.025 (inactive),-0.022 (inactive),0.084 (inactive),-0.04 (inactive),0.154 (inactive),0.053 (inactive),0.102 (inactive),-0.208 (inactive),0.276 (inactive)
CA8 (UniProt P35219),0.046 (inactive),-0.055 (inactive),0.09 (inactive),-0.073 (inactive),-0.112 (inactive),-0.086 (inactive),0.023 (inactive),0.032 (inactive),0.008 (inactive),0.173 (inactive)

Target,log2 fold change [1],log2 fold change (filanesib),log2 fold change (zotarolimus),log2 fold change (idasanutlin),log2 fold change (alisertib),log2 fold change [2],log2 fold change (gefitinib),log2 fold change [3],log2 fold change (lapatinib),log2 fold change (pictilisib)
CHMP4C (UniProt Q96CF2),0.163 (inactive),0.014 (inactive),-0.028 (inactive),-0.001 (inactive),0.037 (inactive),0.064 (inactive),-0.014 (inactive),0.02 (inactive),-0.027 (inactive),-0.005 (inactive)
CIT isoform 4 (UniProt O14578),-0.099 (inactive),0.055 (inactive),-0.003 (inactive),0.027 (inactive),-0.036 (inactive),-0.228 (active),-0.12 (inactive),-0.06 (inactive),0.031 (inactive),-0.044 (inactive)
CA1 (UniProt P00915),-0.022 (inactive),-0.002 (inactive),-0.006 (inactive),-0.044 (inactive),-0.032 (inactive),-0.026 (inactive),0.022 (inactive),0.018 (inactive),-0.045 (inactive),0.072 (inactive)
CNOT2 (UniProt Q9NZN8),-0.006 (inactive),0.006 (inactive),0.014 (inactive),0.005 (inactive),-0.01 (inactive),0.021 (inactive),0.017 (inactive),-0.021 (inactive),0.048 (inactive),0.04 (inactive)
CD55 isoform 7 (UniProt P08174),-0.115 (inactive),0.086 (inactive),0.001 (inactive),0.038 (inactive),-0.144 (inactive),0.012 (inactive),0.104 (inactive),-0.136 (inactive),0.031 (inactive),0.005 (inactive)
CRKL (UniProt P46109),0.006 (inactive),0.002 (inactive),0.007 (inactive),0.022 (inactive),-0.036 (inactive),0.021 (inactive),0 (inactive),0.102 (inactive),-0.012 (inactive),0.057 (inactive)
CAMKK2 (UniProt Q96RR4),-0.063 (inactive),0.085 (inactive),-0.077 (inactive),-0.091 (inactive),-0.377 (inactive),0.12 (inactive),0.019 (inactive),0.015 (inactive),0.025 (inactive),0.035 (inactive)
COX6B1 (UniProt P14854),-0.08 (inactive),0.003 (inactive),0.012 (inactive),0 (inactive),0.007 (inactive),0.045 (inactive),0.036 (inactive),0.019 (inactive),-0.026 (inactive),0.002 (inactive)
CIZ1 (UniProt Q9ULV3),0.039 (inactive),0.04 (inactive),-0.006 (inactive),0.054 (inactive),-0.042 (inactive),-0.106 (inactive),-0.099 (inactive),0.034 (inactive),0.025 (inactive),0.05 (inactive)
CALCOCO2 isoform 4 (UniProt Q13137),-0.041 (inactive),-0.166 (inactive),-0.044 (inactive),0.014 (inactive),0 (inactive),0.018 (inactive),-0.07 (inactive),-0.08 (inactive),0 (inactive),0.031 (inactive)
CPQ (UniProt Q9Y646),-0.014 (inactive),-0.05 (inactive),-0.058 (inactive),-0.093 (inactive),-0.054 (inactive),0.01 (inactive),0.038 (inactive),0.047 (inactive),-0.014 (inactive),0.027 (inactive)
CDK5RAP1 (UniProt Q96SZ6),-0.395 (active),-0.049 (inactive),0.066 (inactive),-0.076 (inactive),-0.057 (inactive),0.131 (inactive),-0.074 (inactive),0.055 (inactive),-0.034 (inactive),0.075 (inactive)
CDAN1 (UniProt Q8IWY9),-0.032 (inactive),-0.017 (inactive),0.008 (inactive),-0.088 (inactive),-0.041 (inactive),-0.044 (inactive),-0.034 (inactive),0.185 (inactive),0.005 (inactive),0.011 (inactive)
CCNB1 (UniProt P14635),-0.006 (inactive),-0.035 (inactive),-0.009 (inactive),0.003 (inactive),-0.061 (inactive),0.015 (inactive),-0.009 (inactive),0.017 (inactive),-0.044 (inactive),0.002 (inactive)
CHD4 isoform 2 (UniProt Q14839),0.04 (inactive),0.079 (inactive),0.019 (inactive),0.045 (inactive),0 (inactive),-0.099 (inactive),0.055 (inactive),-0.097 (inactive),0.013 (inactive),-0.028 (inactive)
CHCHD4 isoform 2 (UniProt Q8N4Q1),0 (inactive),-0.059 (inactive),0.032 (inactive),-0.043 (inactive),-0.099 (inactive),-0.285 (inactive),0.011 (inactive),0.102 (inactive),0.341 (inactive),-0.016 (inactive)
